Inconclusive results are not listed. A number with no mark means an inactive call. Activity calls are given as the source filed them. The call rests on the fitted dose curve; in most records, active means well fitted inhibition curve with a large enough effect; inconclusive means small, poorly fitted or top-dose-only effect; inactive means no such curve, though single readings can be large or run the other way.
Test: Primary qHTS for inhibitors of La Crosse Virus (LACV) - induced cell death in SH-SY5Y cells (AID 1508616);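 on activity change: top concentration of the series differs between compounds; 0% = infected DMSO wells and 100% = uninfected DMSO wells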
Conditions: SH-SY5Y LACV cytopathicity rescue, ATP luminescence, 6 d; series mostly up to 4.29 µM; activity change: at the top concentration
How it was run: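 Readout was luminescence from ATPLite 1step added after a 6-day LACV infection (0.01 MOI) of SH-SY5Y cells that had received pin-transferred compound 24 hr after seeding.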
Potency means the concentration at half of the fitted maximal effect.

Going from `O=c1ccc2ccc(O)c(O)c2o1` to `O=C(CCc1ccc(O)cc1)c1c(O)cc(O)cc1O`, the “activity change” value rises from -10.9% [at 9.63 µM] to 9.44% [at 9.63 µM].

Compared with `O=C1NC(=O)C(c2ccccc2[N+](=O)[O-])=C1Nc1ccc(O)c(Cl)c1`, `O=C1c2ccccc2-c2n[nH]c3cccc1c23` is lower in “activity change” value: -6.05% [at 9.63 µM] for the first, -20.6% [at 9.63 µM] for the second.

Compared with `NC(=NCc1ccccc1)NC(=O)c1nc(Cl)c(N)nc1N`, `Cc1cccc(C#Cc2ccccc2)n1` is lower in “activity change” value: 39% [at 9.63 µM] for the first, -5.65% [at 9.63 µM] for the second.

Going from `OC(CN1CCN(c2cccc(Cl)c2)CC1)C(c1ccccc1)c1ccccc1` (stereo unspecified) to `Oc1ccc2ccccc2c1SSc1c(O)ccc2ccccc12`, the “activity change” value rises from 3.97% [at 9.63 µM] to 27.9% [at 9.63 µM].

Going from `CN(C)CCCC1(c2ccc(F)cc2)OCc2cc(C#N)ccc21` (stereo unspecified) to `CC1(C)C(=O)N(CCN2CCC(C(=O)c3ccc(F)cc3)CC2)c2ccccc21`, the “activity change” value falls from 4.07% [at 9.63 µM] to -7.72% [at 9.63 µM].

Going from `NCCCCNCCCN` to `CCN(CC)C(=S)SSC(=S)N(CC)CC`, the “activity change” value rises from 22.9% [at 9.63 µM] to 27.9% [at 9.63 µM].

In the case of `CC(=O)O[C@H]1C(=O)[C@@]2(C)C([C@H](OC(=O)c3ccccc3)[C@]3(O)C[C@H](OC(=O)[C@H](O)[C@@H](NC(=O)c4ccccc4)c4ccccc4)C(C)=C1C3(C)C)[C@]1(OC(C)=O)CO[C@@H]1C[C@@H]2O` (stereo partly specified), the “activity change” value is reported as -72.8% [at 9.63 µM].

Compared with `Cc1ccc(NC(=O)c2ccc(CN3CCN(C)CC3)cc2)cc1Nc1nccc(-c2cccnc2)n1`, `Cc1ccc(Nc2nccc(N(C)c3ccc4c(C)n(C)nc4c3)n2)cc1S(N)(=O)=O` is higher in “activity change” value: -1.22% for the first, 31.8% for the second.

Compared with `Clc1ccc(C(Cn2ccnc2)OCc2ccsc2Cl)c(Cl)c1` (stereo unspecified), `COc1cc(C(C)=O)ccc1OCCCN1CCC(c2noc3cc(F)ccc23)CC1` is lower in “activity change” value: 27.2% for the first, 20% for the second.

First: COC(=O)C1=C(C)NC(C)=C(C(=O)OCCCN2CCC(c3ccccc3)(c3ccccc3)CC2)C1c1cccc([N+](=O)[O-])c1 (stereo unspecified)
Second: COC(=O)C1=C(C)NC(C)=C(C(=O)OC(C)C)C1c1cccc2nonc12 (stereo unspecified)
The “activity change” value of the first is higher: 21% for the first, 6.62% for the second.

Compared with `O=C(NOCC1CC1)c1ccc(F)c(F)c1Nc1ccc(I)cc1Cl`, `CC1(C)CCC(C)(C)c2cc(NC(=O)c3ccc(C(=O)O)cc3)ccc21` is higher in “activity change” value: -18.8% for the first, 45.5% for the second.

First: CN1C(C(=O)Nc2ccccn2)=C(O)c2sccc2S1(=O)=O
Second: CN(C)c1ccc2nc3ccc(=[N+](C)C)cc-3sc2c1
The “activity change” value of the first is lower: -8.16% for the first, 22.1% for the second.

For `CC[C@]1(O)C[C@H]2CN(CCc3c([nH]c4ccccc34)[C@@](C(=O)OC)(c3cc4c(cc3OC)N(C=O)[C@H]3[C@@](O)(C(=O)OC)[C@H](OC(C)=O)[C@]5(CC)C=CCN6CC[C@]43[C@@H]65)C2)C1`, the Potency was 100 nM (active).
In the case of `Nc1ccn([C@@H]2O[C@H](CO)[C@@H](O)C2O)c(=O)n1` (stereo partly specified), the Potency is reported as 316 nM (active).
With `C[C@H](Cc1ccc(O)c(O)c1)[C@@H](C)Cc1ccc(O)c(O)c1` the Potency was 1000 nM (active).
